Measured values reported in PubChem BioAssay (NCI).
The panel holds about 83,000 compounds, 20% with a hit somewhere; the sample as a whole holds those more often.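 48-hour exposure, single concentration, 96-well plates; percent growth endpoint where 0 means no net growth. Active: below 10.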 Unmarked numbers belong to inactive results. Calls of active or inactive are those of the source.

Experiments:
Test in all cases: NCI-60 one-dose screen, 48 h (100 = growth as untreated, 0 = no growth, -100 = all killed)
Settings in all cases: 10 µM unless noted
[1] = test system: NCI-H23 lung
[2] = test system: NCI-H226 lung
[3] = test system: NCI-H322M lung
[4] = test system: HOP-62 NSCLC
[5] = test system: NCI-H460 lung
[6] = test system: HOP-92 NSCLC
[7] = test system: NCI-H522 lung
[8] = test system: A549/ATCC NSCLC
[9] = test system: 786-0 renal
[10] = test system: COLO 205 colon

SMILES | growth [1] | growth [2] | growth [3] | growth [4] | growth [5] | growth [6] | growth [7] | growth [8] | growth [9] | growth [10]
CN(C)CCN1CCN(c2ncccc2C2Nc3ccccc3-n3cccc32)CC1 (stereo not given) | 96.2% | 102% | 102% | 109% | 106% | 84.9% | 104% | 103% | 91.8% | -48.6% (active)
CC1=C(SCCC(=O)OC(C[Se]C2=C(C)C(=O)c3ccccc3C2=O)C(=O)NC(C)(C)C)C(=O)c2ccccc2C1=O (stereo not given) | -42.7% (active) | -63.3% (active) | -79.8% (active) | -65.4% (active) | -59% (active) | -66.6% (active) | -48.2% (active) | -40% (active) | -86.1% (active) | -86.4% (active)
C=C(C)[C@@H]1CC[C@]2(N=C=O)CC[C@]3(C)[C@H](CC[C@@H]4[C@@]5(C)Cc6c([nH]c7ccccc67)C(C)(C)[C@@H]5CC[C@]43C)[C@@H]12 | 98% | 90.5% | 88.4% | 89% | 39.5% | 66.2% | 53.4% | 73.5% | 66.7% | 65.6%
CCC12CCC[N+]3([O-])CCC4(C(=Nc5ccccc54)C(O)(C(=O)OC)C1)C23 (stereo not given) | 101% | 106% | 103% | 94.5% | 111% | 94.4% | 115% | 114% | 106% | 118%
Oc1ccc(Cl)cc1Cc1cc(Cl)cc(Cl)c1O | 9.44% (active) | 90.1% | 29.9% | 22.9% | 20.9% | -24.9% (active) | 38.9% | 46.8% | 59.5% | 114%
CN1CCN(c2ccc(-c3ccc4ncc(C#N)c(Nc5ccc(F)c(Cl)c5)c4c3)cc2)CC1 | 77.4% | 86.8% | 19.7% | 65.9% | 27% | 63.5% | 33.3% | 45.6% | 45.4% | 47.5%
Brc1ccc2[nH]cc(-c3nc(-c4c[nH]c5ccncc45)cs3)c2c1 | -41.6% (active) | 89.7% | -18.6% (active) | -79.1% (active) | -91.1% (active) | -34.3% (active) | -68.4% (active) | -77.6% (active) | -91.3% (active) | -76.4% (active)
COc1cc(C2CC(c3ccc(N(C)C)cc3)=NN2C(C)=O)cc(OC)c1OC (stereo not given) | 31.2% | 79.6% | 44.2% | 47.8% | 10.8% | 60.7% | -5.66% (active) | 51.2% | 24.1% | 19.2%
O=[N+]([O-])c1ccc(Oc2nc(Nc3ccc(O[C@H]4CO[C@H]5[C@@H]4OC[C@@H]5O)c(Cl)c3)ncc2F)c(Cl)c1 | 25.7% | 19.5% | 29.9% | 23.2% | 22.7% | -7.77% (active) | 8.06% (active) | 40% | 21.4% | 33.3%
Cc1cc2[nH]c(=O)c3c4ncccc4cn3c2cc1C | 70% | 51.8% | 29.9% | 59% | -33.9% (active) | 83.3% | -23.7% (active) | 49.8% | 7.03% (active) | 14.8%
COc1ccc(N)c(N)c1 | 96.4% | 113% | 95.4% | 105% | 105% | 92.5% | 81.4% | 98.1% | 102% | 105%
CCN1C(=O)N(CC)C2Nn3c(s/c(=C4\C(=O)Nc5ccccc54)c3=O)=NC21 (stereo not given) | 48.6% | 79.3% | 71.5% | 68.4% | 23.7% | 69.7% | 15.4% | 55.1% | 32% | 19.5%
COc1ccc(-c2nc(NCCO)[nH]c(=O)c2C#N)cc1 | 95.1% | 99.9% | 95.8% | 86.3% | 112% | 98.5% | 88.5% | 98.5% | 101% | 101%
CN(C)CCNc1nc2ccccc2c2c(=O)c3cc(F)ccc3sc12 | 58.6% | 83.3% | 53% | 51.9% | -5.59% (active) | 10% | 37.8% | 38.9% | 54.1% | -39.6% (active)
O=c1ccc(N=Nc2ccc([N+](=O)[O-])cc2)ccc1O | 2.17% (active) | 16.6% | 17.6% | 33% | 17.8% | 47.5% | 14% | 31.5% | 42.3% | 16.7%
COc1ccc(C2C(N)=NNC2c2cccc(O)c2)cc1 (stereo not given) | 90.2% | 84% | 90.6% | 90.2% | 115% | 88.3% | 89.2% | 99.8% | 108% | 125%
C=C1CC[C@@]2(C#N)[C@H]3[C@H](CC[C@@H]2C)[C@@H](C)C[C@@H](CC(C)(C)C#N)[C@H]13 | 44.1% | 62.7% | 90.2% | 41.9% | 22.8% | -16.9% (active) | 47.7% | 42.9% | 43% | 35.5%
COc1ccc(CN2c3ccccc3CCc3ccccc32)cc1F | 38.7% | 52.9% | 57.6% | 36.8% | 6.64% (active) | 36.4% | -36% (active) | 21.2% | 33.9% | -13.9% (active)
C[N+]1=C(/C=C/c2ccc(O)c3ncccc23)C(C)(C)c2ccccc21 | 80.1% | 15% | 97.4% | 30% | 32.8% | 87.1% | 51.9% | 17.9% | 66.7% | 35.7%
COc1cc(Nc2cn[nH]c2-c2ccc(Cl)cc2)cc(OC)c1OC | 6.84% (active) | 65.2% | 79.7% | 36.7% | 33.2% | 50.7% | 21.7% | 51% | 53.5% | 37.6%
CC/C=C\C[C@@H](O)C/C=C1/C(=O)C=C[C@H]1C/C=C\CCCC(=O)OC | 22.3% | 8.9% (active) | 12% | -31.6% (active) | -33.2% (active) | 22.9% | -67.7% (active) | -16.6% (active) | 30.5% | -58% (active)
Cc1ccc(C(=O)N/N=C/c2cccc([N+](=O)[O-])c2)cn1 | 101% | 90% | 97.1% | 98.7% | 106% | 91.4% | 84.8% | 92.1% | 31.4% | 112%
COc1ccc2sc3c(NCCCNCCO)nc4ccccc4c3c(=O)c2c1 | 63.6% | 98% | 72.8% | 77.3% | -71.1% (active) | 31.2% | 70.6% | 62.6% | 63% | -35.4% (active)
COc1ccc(/C=N/Nc2cc(=O)[nH]c3ccc(Cl)cc23)cc1 | 20.2% | 80.4% | 66.3% | 71.9% | 23.9% | 70.8% | -42.7% (active) | 40.2% | 62.1% | 83.3%
COc1cc(OCc2cccc(-c3ccc(C(O)c4nccs4)cc3)c2C)cc(OC)c1CNCCNC(C)=O (stereo not given) | 98.1% | 96.2% | 99.1% | 108% | 101% | 81.8% | 101% | 96.3% | 102% | 104%
O=C1CSC(c2c(Cl)cccc2Cl)N1c1nc(Cl)cc(=O)[nH]1 (stereo not given) | 104% | 99.8% | 177% | 95.8% | 101% | 65% | 75.8% | 103% | 90.7% | 111%
CC1=C(C)C(=O)C(Nc2cccc(C(=O)OC(C)(C)C)c2)=C(Br)C1=O | 85.9% | 86.5% | 91.1% | 92.6% | 99.7% | -32.5% (active) | 67.4% | 95.6% | 96.2% | 114%
